Hits are enriched below; roughly 11% of the tested compounds scored in any of these assays.
Pf growth 48h – P. falciparum growth inhibition at 48 hours (one generation). AID 504832. Potency, µM (top dose mostly 28.7 µM), usual class: inhibitors. actives 5.9% (n = 310,000). P. falciparum luciferase growth in erythrocytes, 48 h
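Erythrocytes infected with P. falciparum carrying an integrated firefly luciferase reporter (2% hematocrit, 0.1% parasitemia final) were exposed to compounds in RPMI 1640 with 0.5% Albumax at 37 C, 5% CO2. Growth inhibition was scored as reduced luminescence.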
VACV mCherry inh – inhibitors of vaccinia virus infection (mCherry reporter signal). Vaccinia virus mCherry reporter infection, fluorescence. Potency, µM (series often up to 36.5 µM), hits mostly inhibitors. actives 0.63% (n = 310,000). AID 720579; calls by dose curve; tested in A549 cells; note: nearly all actives have a fitted effect of over 35% in size
Pf growth 96h – P. falciparum growth inhibition at 96 hour, primary screen for plastid delayed-death inhibitors. P. falciparum luciferase reporter growth, 96 h. Potency, µM (highest dose often 28.7 µM), usual class: inhibitors. actives 6.9% (n = 320,000)
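Erythrocytes infected with luciferase-expressing P. falciparum were dispensed at 2% hematocrit and 0.05% parasitemia (final), then incubated with compounds 96 hours at 37 C in 5% CO2. Luminescence after detection reagent addition reported growth.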
HCV inhibitor – HCV inhibition; Huh7.5.1 HCVcc-Cre infection, luciferase reporter, 44 h; Potency, µM (top dose mostly 41.8 µM), hits mostly inhibitors; actives 3.4% (n = 340,000)
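Reporter virus HCVcc-Cre (~0.5 moi) infects cells exposed to compound; seeding density 1,000 cells/well with 4 h settling beforehand. Luminescence, 15 sec read, taken 44 h post-infection following a 15 min RT substrate incubation.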
VACV Venus inh – inhibitors of vaccinia virus (Venus reporter); actives 0.46% (n = 330,000); Potency, µM (series often up to 36.5 µM), actives largely listed as inhibitors; Vaccinia virus Venus reporter expression, fluorescence; calls by dose curve; tested in A549 cells; note: nearly all actives have a fitted effect of over 30% in size
NS1 function inh – inhibitors of influenza NS1 protein function. Potency, µM (series often up to 46.1 µM). actives 0.4% (n = 270,000); calls by dose curve; note: actives are rising curves; nearly all actives have a fitted effect of over 50% in size
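Recovery from NS1-induced slow growth read by OD600 in budding yeast switched to galactose assay medium (pH 6.0, -URA) at 1:100 dilution. Compound 23 nl per well; the matching strain lacking NS1 serves as control.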
Hits are given with their value; . = inactive; ? = inconclusive; / = no result given; [ ] = remark or other dose. Unless noted, calls come from the whole dose curve; as a rule, active = well fitted inhibition curve with a large enough effect; inconclusive = small, poorly fitted or top-dose-only effect, or another doubt; inactive = no such curve, though single readings can be large or run the other way.

SMILES	Pf growth 48h	VACV mCherry inh	Pf growth 96h	HCV inhibitor	VACV Venus inh	NS1 function inh
Cc1ccc(CNC(=O)c2ccc3c(=O)n(CCCN4CCCC4=O)c(=S)[nH]c3c2)cc1	/	/	.	.	/	.
COc1cc2c(cc1OC)CN(Cc1cc(=O)oc3c(C)c(C)ccc13)CC2	.	.	13µM	?	.	.
CCCN(CCC)CCCNC(=O)c1nn(-c2cccc(OC)c2)c(=O)c2ccccc12	?	.	12µM	.	.	/
Cc1cccc(N(CC(=O)NC(C)C)C(=O)c2ccc(N3CCCC3)nc2)c1	?	.	.	.	.	/
CCN(c1ccc(OC)cc1)S(=O)(=O)c1nnc(NC(=O)C2CCCCC2)s1	.	/	.	.	/	.
O=C(NC1CCN(Cc2ccccc2)CC1)c1cccc(S(=O)(=O)Nc2ccc(F)cc2)c1	4.1µM	/	2.1µM	?	/	/
C=C(C)C(=O)Nc1cccc(C2=NOC3(C2)C[C@H](C(N)=O)N(C(=O)c2ccccc2C(=O)c2ccccc2)C3)c1 (some centres not stated)	?	.	13µM	.	.	.
CCOC(=O)C1CCCCN1Cc1ccc(C(F)(F)F)cc1 (configuration not stated)	/	/	9.28µM	?	.	.
CCC(=O)Nc1cccc(C2=NOC3(C2)C[C@H](C(N)=O)N(C(=O)Cc2ccc([N+](=O)[O-])cc2)C3)c1 (some centres not stated)	.	.	.	.[8.37 µM]	.	.
COc1cc(C2OCC3C(c4ccc(OC5OC(CO)C(O)C(O)C5O)c(OC)c4)OCC23)ccc1O (configuration not stated)	.	.	.	.	.	.
CC(C)(C)c1ccc(C(=O)Nc2ccc(F)cc2)s1	.	.	.	?	.	.
N#Cc1ccc(CSc2nnc(-c3ccccn3)n2-c2ccccc2)cc1	.	/	/	.	.	.
Cc1ccc(-c2cc(C(=O)NCCCn3ccnc3)no2)cc1	.	/	.	.	/	.
Cc1cn(CC(=O)NCc2ccccn2)c(=O)[nH]c1=O	/	.	/	.	.	/
COc1ccc2cc(C(=O)C3CCCN(C(=O)c4csnn4)C3)ccc2c1 (configuration not stated)	?	.	?	.	.	.
C#Cc1ccc([C@H]2C=C(C(=O)N3CCN(Cc4ccc5c(c4)OCO5)CC3)O[C@@H](OCC)[C@@H]2CCCO)cc1	4.1µM	?	4.1µM	?	?	.
O=C(c1ccccc1)c1ccc(NCCCn2ccnc2)c([N+](=O)[O-])c1	?	.	12µM	35µM	.	.
Cc1ccc(CN2CCCn3nc(C(=O)NCCN(C)C)cc3C2=O)cc1	/	.	/	/	.	/
C=CCn1c(C)cc(C(=O)CSc2nnc(NCc3ccccc3)s2)c1C	.	/	?	?	/	.
COc1ccc(/C=C2\SC(=O)N(CCNC(=O)CCS(=O)(=O)c3ccc(C)cc3)C2=O)cc1	.	.	.	?	.	.
Cc1cc(C)cc(NC(=O)c2cccc3c2C(=O)N(C2CCCCC2)C3)c1	?	.	12µM	.	.	.
COC(=O)CCNCCSc1nnc(-c2ccco2)n1Cc1ccccc1	.	/	.	.	/	.
C=CCNC(=S)NC(=O)c1csc([N+](=O)[O-])c1	.	.	?	.	.	.
CN(C)CCNC(=O)C(=O)Nc1ccc2c(c1)N(S(=O)(=O)c1cccs1)CCC2	?	.	13µM	?	.	/
CCn1c(SCc2ccccc2)nnc1C1CCCCC1	?	.	9.3µM	.	.	.
SMILES	Pf growth 48h	VACV mCherry inh	Pf growth 96h	HCV inhibitor	VACV Venus inh	NS1 function inh
Cc1ccc2c(CN3C(=O)NC4(CCCCC4)C3=O)cc(=O)oc2c1C	.	/	0.13µM	.	/	.
Cc1cc(C(F)(F)F)n2nc(-c3cnn(C)c3C(F)(F)F)c(Cl)c2n1	3.3µM	/	?	.	/	.
COc1cc(NS(C)(=O)=O)ccc1Nc1c2ccccc2nc2ccccc12	1µM	0.5µM	0.93µM	0.89µM	?	.
N#CCn1cc(/C=N/NC(=O)c2cc3c(ccc4ccccc43)o2)c2ccccc21	9.3µM	.[7.34 µM]	12µM	?	.[7.34 µM]	.
COc1cc2c(cc1OC)CN(Cc1cc(=O)oc3cc(C)c(Cl)cc13)CC2	9.3µM	.	?	?	.	.
CCC(C)NC(=O)c1c(N)n(CC2CCCO2)c2nc3ccccc3nc12 (configuration not stated)	11.7µM	/	13.1µM	.	/	.
Cn1cnnc1Sc1nc2c(c(=O)n(C)c(=O)n2C)n1C	/	.	/	.	.	.
COC(=O)c1[nH]c2cc(OC)ccc2c1NC(=O)c1c(F)cccc1F	.	/	?	13µM	/	.
COc1cccc(CNC(=O)C2CCCN(S(=O)(=O)c3ccc4c(c3)C(C)(C)C(=O)N4C)C2)c1 (configuration not stated)	?	.	.	.	.	.
CCN(c1ccccc1)S(=O)(=O)c1ccc2ccccc2c1	.	.	.	5.62µM	.	.
CC1=Nc2ccccc2N=C(NC(=O)c2ccccc2)C1c1ccccc1 (configuration not stated)	4.15µM	.	?	?	.	.
COc1ccccc1NS(=O)(=O)c1cn(C)c(C)n1	/	.	/	/	.	/
OCCN(Cc1ccccc1)Cc1ccccc1O	4.1µM	.	?	.	.	/
CC1=Nc2ccccc2N=C(NC(=O)CSC(=S)N2CCCCC2)C1c1ccccc1 (configuration not stated)	13.1µM	.	?	?	.	.
CN(C)c1nc(N/N=C/c2c[nH]c3ccccc23)nc(N2CCOCC2)n1	?	/	.	?	/	/
Cc1c(C(=O)N2CC3(CC(c4cccc(NC(=O)CC(c5ccccc5)c5ccccc5)c4)=NO3)C[C@@H]2C(N)=O)cc([N+](=O)[O-])cc1[N+](=O)[O-] (some centres not stated)	12µM	.	?	.	.	.
CCOC(=O)c1c(CN(CC)CC)oc2cc(Br)c(O)cc12	/	?	?	10µM	.	.
CCC(C)(C)NC(=O)C(c1ccc(OC)cc1)N(C(=O)CCC(=O)Nc1cc(C)on1)C(C)(C)C (configuration not stated)	?	.	11.7µM	.	.	.
COc1ccc(CC(=O)Nc2nc(C(C)(C)C)cs2)cc1	.	?	.	10µM	.	.
COc1cc(/C=N/NC(=O)C(Cc2c[nH]c3ccccc23)NC(=O)OCC(C)C)cc([N+](=O)[O-])c1O (configuration not stated)	.	.	12µM	.	.	.
